PubChem BioAssay (NCATS)
Records with an inconclusive call do not appear. Active and inactive are the calls of the source. The call rests on the fitted dose curve; in most records, active means well fitted curve in the direction sought with a large enough effect; inconclusive means small, poorly fitted or top-dose-only effect, or another doubt; inactive means no such curve, though single readings can be large; an effect the other way counts as inactive or inconclusive.

Key:
[1] = qHTS of pediatric cancer cell lines to identify multiple opportunities for drug repurposing: Primary screen for NB-EBc1 cells (AID 1347095);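 further: plate controls were DMSO neutral control for no effect and bortezomib for full effect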
Outline: (§1)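 500-1,000 cells/well; 5 h pre-incubation 37 °C/5% CO2; compound pinned; 48 h; CellTiter-Glo, 15 min RT; luminescence. MIPE 11-pt from 0.78 nM, NPC 8-pt from 0.59 nM final. Bortezomib 2.3 µM final as positive control.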

[2] = qHTS of pediatric cancer cell lines to identify multiple opportunities for drug repurposing: Primary screen for U-2 OS cells (AID 1347096);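 further: plate controls were DMSO wells for no effect and bortezomib positive control wells for full effect; nearly all actives have a fitted effect of over 50% in size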
Outline: (§2)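 Cells (500-1,000/well) rested 5 h, then received compounds for 48 h; metabolically active cells were measured by CellTiter-Glo luminescence. Final concentrations spanned up to 46 µM (MIPE, 11-point) or 0.59 nM-46 µM (NPC, 8-point) in primary screens, 11-point in follow-ups.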

[3] = qHTS of pediatric cancer cell lines to identify multiple opportunities for drug repurposing: Primary screen for Saos-2 cells (AID 1347097); further: on the % scale 0 is the no-effect control and ±100 the full control effect; nearly all actives have a fitted effect of over 40% in size
Outline: as §1

[4] = qHTS of pediatric cancer cell lines to identify multiple opportunities for drug repurposing: Primary screen for NB1643 cells (AID 1347099);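 further: plate controls were DMSO neutral control for no effect and bortezomib positive control for full effect; nearly all actives have a fitted effect of over 50% in size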
Outline: as §1

[5] = qHTS of pediatric cancer cell lines to identify multiple opportunities for drug repurposing: Primary screen for LAN-5 cells (AID 1347100);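 further: plate controls were DMSO neutral control for no effect and bortezomib positive control for full effect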
Outline: as §2

[6] = qHTS of pediatric cancer cell lines to identify multiple opportunities for drug repurposing: Primary screen for BT-12 cells (AID 1347101);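 further: plate controls were DMSO for no effect and bortezomib positive control for full effect; nearly all actives have a fitted effect of over 25% in size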
Outline: as §2

[7] = qHTS of pediatric cancer cell lines to identify multiple opportunities for drug repurposing: Primary screen for Rh18 cells (AID 1347102); further: on the % scale 0 is the no-effect control and ±100 the full control effect; nearly all actives have a fitted effect of over 65% in size
Outline: as §2

[8] = qHTS of pediatric cancer cell lines to identify multiple opportunities for drug repurposing: Primary screen for OHS-50 cells (AID 1347103);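 further: plate controls were DMSO neutral control for no effect and bortezomib positive control for full effect; nearly all actives have a fitted effect of over 40% in size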
Outline: as §2

[9] = qHTS of pediatric cancer cell lines to identify multiple opportunities for drug repurposing: Primary screen for RD cells (AID 1347104);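 further: plate controls were DMSO for no effect and bortezomib for full effect; nearly all actives have a fitted effect of over 55% in size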
Outline: as §1

[10] = qHTS of pediatric cancer cell lines to identify multiple opportunities for drug repurposing: Primary screen for SK-N-SH cells (AID 1347098);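 further: DMSO served as neutral control and bortezomib at 2.3 µM as positive control; on the % scale 0 is the no-effect control and ±100 the full control effect; nearly all actives have a fitted effect of over 65% in size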
Outline: as §2

Cc1cc(-n2nc3ccc(Cl)cc3n2)c(O)c(C(C)(C)C)c1
inactive: outcome [1] | outcome [2] | outcome [3] | Potency [4] | outcome [5] | outcome [6] | outcome [7] | outcome [8] | outcome [9]

CNCc1ccccc1
inactive: outcome [1] | outcome [2] | outcome [3] | outcome [10] | outcome [5] | outcome [6] | outcome [7] | outcome [8] | outcome [9]

c1ccc2[nH]ccc2c1
inactive: outcome [1] | outcome [2] | outcome [3] | outcome [10] | outcome [5] | outcome [6] | outcome [7] | outcome [8] | outcome [9]

COCC(=O)Nc1c(I)c(C(=O)NCC(O)CO)c(I)c(C(=O)N(C)CC(O)CO)c1I (stereo not given)
inactive: outcome [1] | outcome [2] | outcome [3] | outcome [10] | outcome [5] | outcome [6] | outcome [7] | outcome [8] | outcome [9]

CC1CCc2cc(F)cc3c(=O)c(C(=O)O)cn1c23 (stereo not given)
inactive: outcome [1] | outcome [2] | outcome [3] | outcome [10] | outcome [5] | outcome [6] | outcome [7] | outcome [8]

O=C(O)c1ccc[n+]([O-])c1
inactive: outcome [1] | outcome [2] | outcome [3] | outcome [10] | outcome [5] | outcome [6] | outcome [7] | outcome [8] | outcome [9]

CCOC(=O)[C@H](CCc1ccccc1)N[C@@H](C)C(=O)N1CCC[C@H]1C(=O)O
inactive: outcome [1] | outcome [2] | outcome [3] | outcome [10] | outcome [7] | outcome [8] | outcome [9]

O=C1C(c2[nH]c3ccccc3c2O)=Nc2ccccc21
inactive: outcome [1] | outcome [2] | outcome [3] | outcome [10] | outcome [5] | outcome [6] | outcome [7] | outcome [8] | outcome [9]

NC(N)=NCCN1CCCCCCC1
inactive: activity change, negative = cytotoxic [1] 19.5% [at 0.597 µM] | activity change, negative = cytotoxic [2] 9.69% [at 0.597 µM] | activity change, negative = cytotoxic [3] 2.27% [at 0.597 µM] | activity change, negative = cytotoxic [10] -2% [at 0.741 µM] | activity change, negative = cytotoxic [5] 4.87% [at 0.597 µM] | activity change, negative = cytotoxic [6] 7.77% [at 0.745 µM] | activity change, negative = cytotoxic [7] 6.63% [at 0.597 µM] | activity change, negative = cytotoxic [8] 7.69% [at 0.73 µM] | activity change, negative = cytotoxic [9] 3.85% [at 0.597 µM]

COc1ccc2cc(CCC(C)=O)ccc2c1
inactive: outcome [1] | outcome [2] | outcome [3] | outcome [10] | outcome [5] | outcome [6] | outcome [7]

CC(=O)Oc1cccc(O)c1
inactive: outcome [1] | outcome [2] | outcome [3] | outcome [10] | Potency [4] | outcome [6] | outcome [7] | outcome [9]

COC(=O)c1cccnc1
inactive: outcome [1] | outcome [2] | outcome [3] | outcome [10] | outcome [5] | outcome [6] | outcome [7] | outcome [8] | outcome [9]

CC(O)CCCCn1c(=O)c2c(ncn2C)n(C)c1=O (stereo not given)
inactive: outcome [1] | outcome [2] | outcome [3] | outcome [10] | Potency [4] | outcome [7] | outcome [8] | outcome [9]

O=C1c2ccccc2C(=O)C1c1ccc(Br)cc1
inactive: outcome [1] | outcome [2] | outcome [3] | outcome [10] | outcome [6] | outcome [7] | outcome [8] | outcome [9]

CCCCCOC(=O)Nc1nc(=O)n([C@@H]2O[C@H](C)[C@@H](O)[C@H]2O)cc1F
inactive: outcome [1] | outcome [2] | outcome [3] | outcome [10] | outcome [7] | outcome [8] | outcome [9]

CC(=O)OCC(=O)[C@@]1(O)CC[C@H]2[C@@H]3CCC4=CC(=O)C=C[C@]4(C)[C@@]3(F)[C@@H](O)C[C@@]21C
inactive: outcome [1] | outcome [2] | outcome [3] | outcome [10] | outcome [5] | outcome [7] | outcome [8]

CC1(C)[C@@H](OC(=O)CCC(=O)O)CC[C@]2(C)[C@H]3C(=O)C=C4[C@@H]5C[C@@](C)(C(=O)O)CC[C@]5(C)CC[C@@]4(C)[C@]3(C)CC[C@@H]12
inactive: outcome [1] | outcome [2] | outcome [3] | outcome [10] | Potency [4] | outcome [6] | outcome [7] | outcome [8] | outcome [9]

CC(=O)OC[C@H]1O[C@@](COC(C)=O)(O[C@H]2O[C@H](COC(C)=O)[C@@H](OC(C)=O)[C@H](OC(C)=O)[C@H]2OC(C)=O)[C@@H](OC(C)=O)[C@@H]1OC(C)=O
inactive: outcome [1] | outcome [2] | outcome [3] | outcome [10] | outcome [5] | outcome [6] | outcome [7] | outcome [8] | outcome [9]

O=C(O)COC(=O)Cc1ccccc1Nc1c(Cl)cccc1Cl
inactive: outcome [1] | outcome [2] | outcome [3] | outcome [10] | outcome [5] | outcome [6] | outcome [7] | outcome [8]

CC(=O)N[C@H]1[C@H]([C@H](O)[C@H](O)CO)OC(C(=O)O)=C[C@@H]1N=C(N)N
inactive: outcome [1] | outcome [2] | outcome [3] | outcome [10] | Potency [4] | outcome [7] | outcome [8] | outcome [9]

Cc1ccc(S(=O)(=O)NC(=O)NC2CCCCCCC2)cc1
inactive: outcome [1] | outcome [2] | outcome [3] | outcome [10] | Potency [4] | outcome [7] | outcome [8]

NNC(=O)CP(=O)(c1ccccc1)c1ccccc1
inactive: outcome [1] | outcome [2] | outcome [3] | outcome [10] | outcome [5] | outcome [7] | outcome [8] | outcome [9]

CC1(c2ccccc2)OC(C(=O)O)=CC1=O (stereo not given)
inactive: outcome [1] | outcome [2] | outcome [3] | outcome [10] | outcome [5] | outcome [6] | outcome [7] | outcome [8] | outcome [9]

NS(=O)(=O)c1ccc(C(=O)O)cc1
inactive: outcome [1] | outcome [2] | outcome [3] | outcome [10] | outcome [5] | outcome [6] | outcome [7] | outcome [8]

C[N+](C)(C)CC[N+]1(C)Cc2c(Cl)c(Cl)c(Cl)c(Cl)c2C1
inactive: outcome [1] | outcome [2] | outcome [3] | outcome [10] | outcome [5] | outcome [7] | outcome [8] | outcome [9]

O=C(O)CNC(=O)c1ccccc1I
inactive: outcome [1] | outcome [2] | outcome [3] | outcome [10] | outcome [5] | outcome [6] | outcome [7] | outcome [8] | outcome [9]
